{"source": "PubChem BioAssay", "note": "A number with no mark means an inactive call. How the calls were made is not given here.", "data": [{"target": "Pantothenate synthetase (Mycobacterium tuberculosis (strain ATCC 25618 / H37Rv)) (UniProt P9WIL5)", "sequence (P9WIL5 whole entry, looked up)": "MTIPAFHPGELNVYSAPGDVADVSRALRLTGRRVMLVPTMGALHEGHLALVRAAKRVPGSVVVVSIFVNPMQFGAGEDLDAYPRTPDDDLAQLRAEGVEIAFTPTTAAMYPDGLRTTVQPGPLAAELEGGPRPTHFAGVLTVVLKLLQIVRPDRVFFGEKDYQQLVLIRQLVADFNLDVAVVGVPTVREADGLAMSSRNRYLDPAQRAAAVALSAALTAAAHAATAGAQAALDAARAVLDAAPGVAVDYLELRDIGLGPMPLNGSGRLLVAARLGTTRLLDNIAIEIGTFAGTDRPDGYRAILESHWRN", "assay": "Recombinant Mtb pantothenate synthetase (PanC) inhibitors, coupled enzyme, confirmatory (AID 375);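 further: 0% = full reaction with vehicle and 100% = no enzyme background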", "conditions": "coupled enzyme assay; at 10 µM, active compounds read high", "units": {"inhibition": "%"}, "values": [{"compound": "O=C(OCn1nnc2ccccc2c1=O)C1CCN(S(=O)(=O)c2cccs2)CC1", "inhibition": 0}, {"compound": "COc1cccc(C(=O)N2CCCC(c3nc(-c4cccs4)no3)C2)c1", "note": "(centres undefined)", "inhibition": 0}, {"compound": "Cc1c(OCC(F)(F)F)ccnc1CS(=O)c1nc2ccccc2[nH]1", "note": "(centres undefined)", "inhibition": 6}, {"compound": "CCN(CC(=O)NC(=O)NCc1ccco1)Cc1nc2ccccc2c(=O)[nH]1", "inhibition": 0}, {"compound": "O=C(CSc1nnc(-c2cccnc2)o1)OC1CCCCC1", "inhibition": 0}, {"compound": "O=C(O)C1CCCCC1C(=O)Nc1ccccn1", "note": "(centres undefined)", "inhibition": 0}, {"compound": "CS(=O)(=O)c1ccc2nc(NC(=O)CCC(=O)c3cccs3)sc2c1", "inhibition": 1}, {"compound": "COc1cccc(-c2csc3nnc(SCC(=O)c4ccc(NC(C)=O)cc4)n23)c1", "inhibition": 1}, {"compound": "Cc1nc2oc3c(NCc4ccccn4)ncnc3c2c2c1COC(C)(C)C2", "inhibition": 0}, {"compound": "CCN1C(=O)C(C(=O)Nc2ccc(OC)cc2)C2CC1(C)Oc1ccccc12", "note": "(centres undefined)", "inhibition": 0}, {"compound": "O=C(CN1C(=O)COc2ccccc21)NCCCN1CCc2ccccc2C1", "inhibition": 0}, {"compound": "O=c1ccc(S(=O)(=O)N2CCC(Cc3ccccc3)CC2)c[nH]1", "inhibition": 0}, {"compound": "Cc1nnc(SCC(=O)NCc2ccc3c(c2)OCO3)s1", "inhibition": 5}, {"compound": "CCCCOCCCNC(=O)COc1ccccc1", "inhibition": 1}, {"compound": "COC(=O)CSc1nc2nc(C)cc(C)n2n1", "inhibition": 7}, {"compound": "Cc1ccc(S(=O)(=O)c2cc3c(=O)n4ccccc4nc3n(CC3CCCO3)c2=N)cc1C", "note": "(centres undefined)", "inhibition": 0}, {"compound": "CCOc1ccccc1C(=O)Nc1nnc(CC)s1", "inhibition": 0}, {"compound": "Nc1ccc(S(=O)(=O)NC(=O)c2ccccc2)cc1", "inhibition": 0}, {"compound": "CCc1nnc(NC(=O)c2ccc(S(=O)(=O)NCC(C)C)cc2)s1", "inhibition": 0}, {"compound": "CC1N=C2c3ccccc3N=C(SCc3cc(=O)n4cc(Cl)ccc4n3)N2C1=O", "note": "(centres undefined)", "inhibition": 2}, {"compound": "CCC(C)(C(=O)NC1CCCCC1)N(Cc1ccco1)C(=O)c1cnccn1", "note": "(centres undefined)", "inhibition": 3}, {"compound": "O=C(O)c1cc(-c2ccccc2)nc2ccccc12", "inhibition": 3}, {"compound": "O=C(CN1C(=O)c2ccccc2S1(=O)=O)NCc1ccccc1Cl", "inhibition": 0}, {"compound": "O=C(NCCSc1c[nH]c2ccccc12)c1ccc(Br)o1", "inhibition": 1}, {"compound": "CCOC(=O)c1ccc(N=c2sc(C(=O)OC)cc(=O)n2Cc2ccco2)cc1", "inhibition": 0}, {"compound": "Cc1ccc(S(=O)(=O)N2CCN(C(=O)CSc3nnnn3C)C2)cc1", "inhibition": 1}, {"compound": "CC(C)CC(=O)N1CCN(S(=O)(=O)c2ccc(F)cc2)CC1", "inhibition": 0}, {"compound": "N#Cc1c(-c2ccccc2)nc(N2CCCCCC2)[nH]c1=O", "inhibition": 0}, {"compound": "CCOC(=O)Cn1c(CN2CCOCC2)nc2c1c(=O)[nH]c(=O)n2C", "inhibition": 0}, {"compound": "CCOc1ccc(N2CC(C(=O)NCCc3ccc(OC)c(OC)c3)CC2=O)cc1", "note": "(centres undefined)", "inhibition": 0}, {"compound": "COc1ccc(C(NC(=O)c2ccco2)c2ccc(OC)c(OC)c2)cc1", "note": "(centres undefined)", "inhibition": 0}, {"compound": "O=C(NCCOC(=O)C1COc2ccccc2O1)C1COc2ccccc2O1", "note": "(centres undefined)", "inhibition": 0}, {"compound": "CCC(Sc1nc2sc(C(=O)OC)c(C)c2c(=O)n1N)C(=O)NCC1CCCO1", "note": "(centres undefined)", "inhibition": 4}, {"compound": "CCOC(=O)CCC(=O)Nc1ccc(S(=O)(=O)N2CCCC2)cc1", "inhibition": 0}, {"compound": "C/C=C/COC(=O)c1[nH]c2c(c1C)C(=O)CC(c1ccco1)C2", "note": "(centres undefined)", "inhibition": 6}, {"compound": "CCOC(=O)CNC(=O)Nc1nnc(-c2ccc(OCC)cc2)o1", "inhibition": 5}, {"compound": "C=CCSc1nnc(-c2ccccc2NC(C)=O)c(=O)[nH]1", "inhibition": 0}, {"compound": "COc1cc(C(=O)NCC(=O)OCC(=O)c2ccc[nH]2)cc(OC)c1OC", "inhibition": 2}, {"compound": "Cc1onc(-c2ccccc2)c1C(=O)Nc1sc2c(c1C(N)=O)CCC2", "inhibition": 5}]}]}
